In PubChem BioAssay (EPA / NIEHS):
Active and inactive are the calls of the source. Rule for the calls: active = hit-call score of the fitted dose curve at least 0.9, where 1 is the maximum; inactive = score below 0.9.

The compounds below were run on growth arrest and DNA damage 45 (GADD45G), GADD45G (gene 10912) (assay: LTEA_HepaRG_GADD45G: Life Technologies and Expression Analysis (LTEA) Assay for growth arrest and DNA damage 45 (GADD45G) using HepaRG (AID 2283499)). Conditions: mRNA level, 48 h; actives raise or lower the signal.
Method in brief: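 Human hepatic HepaRG line treated 48 h with chemicals (eight concentrations, half-log steps from 100 uM); transcript induction or repression of GADD45G scored by qRT-PCR versus DMSO vehicle.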
With `COc1cc2c(c(OC)c1OC)-c1ccc(OC)c(=O)cc1[C@@H](NC(C)=O)CC2` the AC50 was 0.0846 µM (active).
For `CCn1nc(C)c2c1C(=O)NCC(c1ccc(O)cc1)=N2`, the outcome was “inactive”.
With `CCCCCCCCCC` the outcome was “inactive”.
With `O=C(O)c1ccc2c(c1)nc(C(=O)NC1CCN(C3CC3)CC1)n2Cc1cc(-c2ccc(Cl)s2)on1` the outcome was “inactive”.
With `Nc1ccn([C@@H]2O[C@H](CO)[C@@H](O)[C@@H]2O)c(=O)n1` the outcome was “inactive”.
In the case of `NC(=O)NN=Cc1ccc([N+](=O)[O-])o1`, the outcome is reported as “inactive”.
In the case of `OC(Cn1cncn1)(Cn1cncn1)c1ccc(F)cc1F`, the outcome is reported as “inactive”.
For `OCc1ccccc1`, the outcome was “inactive”.
With `NNC(=O)c1ccncc1` the outcome was “inactive”.
For `CCc1ccc(O)c(C(C)(C)C)c1`, the outcome was “inactive”.
In the case of `CCOC(N)=O`, the outcome is reported as “inactive”.
With `CC(C)CCCCCCOC(=O)C1CCCCC1C(=O)OCCCCCCC(C)C` (stereo not drawn) the outcome was “inactive”.
`c1ccc(C(O[C@@H]2CCCN(CCc3ccc4c(c3)OCO4)C2)c2ccccc2)cc1` was tested, and the AC50 was 75.3 µM (active).
In the case of `CC(C)C(=O)Nc1ccc([N+](=O)[O-])c(C(F)(F)F)c1`, the AC50 is reported as 85.6 µM (active).
`NC(=O)N(O)[C@@H]1COc2cc(OCc3ccccc3)ccc21` was tested, and the outcome was “inactive”.
For `O=c1[nH]cnc2c1ncn2[C@H]1CC[C@@H](CO)O1`, the outcome was “inactive”.
For `NC(N)=O`, the outcome was “inactive”.
With `COCc1nnc(-c2ccc[n+]([O-])c2)n1-c1c(Cl)c(Cl)cc2[nH]c(=O)c(=O)[nH]c12` the outcome was “inactive”.
`OC[C@H]1O[C@@H]2O[C@H]3[C@H](O)[C@@H](O)[C@@H](O[C@H]4[C@H](O)[C@@H](O)[C@@H](O[C@H]5[C@H](O)[C@@H](O)[C@@H](O[C@H]6[C@H](O)[C@@H](O)[C@@H](O[C@H]7[C@H](O)[C@@H](O)[C@@H](O[C@H]1[C@H](O)[C@H]2O)O[C@@H]7CO)O[C@@H]6CO)O[C@@H]5CO)O[C@@H]4CO)O[C@@H]3CO` was tested, and the outcome was “inactive”.
`CC(C)CC(C)O` (stereo not drawn) was tested, and the outcome was “inactive”.
In the case of `CCCCN1C(=O)[C@@H]([C@H](O)C2CCCCC2)NC(=O)C12CCN(Cc1ccc(Oc3ccc(C(=O)O)cc3)cc1)CC2`, the AC50 is reported as 4.63 µM (active).
With `CC(C)c1nnc2ccc(-c3ocnc3-c3cc(F)ccc3F)cn12` the AC50 was 0.0565 µM (active).
`CNC(C)=O` was tested, and the outcome was “inactive”.
With `OCCNCCO` the outcome was “inactive”.
In the case of `C=CN1CCCC1=O`, the outcome is reported as “inactive”.
`CCCCCCCCN(C)C` was tested, and the outcome was “inactive”.
With `c1ccc2ncccc2c1` the outcome was “inactive”.
`CCCCCCOC(=O)CC(CC(=O)OCCCCCC)(OC(=O)CCC)C(=O)OCCCCCC` was tested, and the outcome was “inactive”.
With `CCc1cccc(CC)c1N` the outcome was “inactive”.
In the case of `O=C1CN(N=Cc2ccc([N+](=O)[O-])o2)C(=O)N1`, the AC50 is reported as 71.6 µM (active).
In the case of `CCCC(CCC)C(=O)O`, the outcome is reported as “inactive”.
`Cc1ncc([C@@H](CCCCCCc2ccc3c(n2)NCCC3)CC(=O)O)cn1` was tested, and the outcome was “inactive”.
With `CCCCCCCCCCCCCCCCOS(=O)(=O)O` the outcome was “inactive”.
`CCN(CC)C(=S)SSC(=S)N(CC)CC` was tested, and the outcome was “inactive”.

Each compound was assayed on Glutamate-cysteine ligase regulatory (GCLM), GCLM (gene 2730) (assay: LTEA_HepaRG_GCLM: Life Technologies and Expression Analysis (LTEA) Assay for Glutamate-cysteine ligase regulatory (GCLM) using HepaRG (AID 2283500)). Conditions: mRNA level, 48 h; actives raise or lower the signal.
Method in brief: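 HepaRG, 48 h dosing, 100 uM top, half-log x8, 0.5% DMSO vehicle. Readout: GCLM mRNA by TaqMan qRT-PCR, housekeeping-normalized (ACTB/GAPDH/POLR2A). Curves fit bidirectionally vs DMSO baseline.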
For `COc1cc2c(c(OC)c1OC)-c1ccc(OC)c(=O)cc1[C@@H](NC(C)=O)CC2`, the outcome was “inactive”.
In the case of `CCn1nc(C)c2c1C(=O)NCC(c1ccc(O)cc1)=N2`, the outcome is reported as “inactive”.
With `CCCCCCCCCC` the outcome was “inactive”.
`O=C(O)c1ccc2c(c1)nc(C(=O)NC1CCN(C3CC3)CC1)n2Cc1cc(-c2ccc(Cl)s2)on1` was tested, and the outcome was “inactive”.
`Nc1ccn([C@@H]2O[C@H](CO)[C@@H](O)[C@@H]2O)c(=O)n1` was tested, and the outcome was “inactive”.
In the case of `NC(=O)NN=Cc1ccc([N+](=O)[O-])o1`, the AC50 is reported as 9.92 µM (active).
`OC(Cn1cncn1)(Cn1cncn1)c1ccc(F)cc1F` was tested, and the outcome was “inactive”.
`OCc1ccccc1` was tested, and the outcome was “inactive”.
In the case of `NNC(=O)c1ccncc1`, the outcome is reported as “inactive”.
In the case of `CCc1ccc(O)c(C(C)(C)C)c1`, the outcome is reported as “inactive”.
With `CCOC(N)=O` the outcome was “inactive”.
In the case of `CC(C)CCCCCCOC(=O)C1CCCCC1C(=O)OCCCCCCC(C)C` (stereo not drawn), the outcome is reported as “inactive”.
With `c1ccc(C(O[C@@H]2CCCN(CCc3ccc4c(c3)OCO4)C2)c2ccccc2)cc1` the outcome was “inactive”.
With `CC(C)C(=O)Nc1ccc([N+](=O)[O-])c(C(F)(F)F)c1` the AC50 was 50 µM (active).
For `NC(=O)N(O)[C@@H]1COc2cc(OCc3ccccc3)ccc21`, the outcome was “inactive”.
In the case of `O=c1[nH]cnc2c1ncn2[C@H]1CC[C@@H](CO)O1`, the outcome is reported as “inactive”.
`NC(N)=O` was tested, and the outcome was “inactive”.
With `COCc1nnc(-c2ccc[n+]([O-])c2)n1-c1c(Cl)c(Cl)cc2[nH]c(=O)c(=O)[nH]c12` the outcome was “inactive”.
`OC[C@H]1O[C@@H]2O[C@H]3[C@H](O)[C@@H](O)[C@@H](O[C@H]4[C@H](O)[C@@H](O)[C@@H](O[C@H]5[C@H](O)[C@@H](O)[C@@H](O[C@H]6[C@H](O)[C@@H](O)[C@@H](O[C@H]7[C@H](O)[C@@H](O)[C@@H](O[C@H]1[C@H](O)[C@H]2O)O[C@@H]7CO)O[C@@H]6CO)O[C@@H]5CO)O[C@@H]4CO)O[C@@H]3CO` was tested, and the outcome was “inactive”.
With `CC(C)CC(C)O` (stereo not drawn) the outcome was “inactive”.
`CCCCN1C(=O)[C@@H]([C@H](O)C2CCCCC2)NC(=O)C12CCN(Cc1ccc(Oc3ccc(C(=O)O)cc3)cc1)CC2` was tested, and the outcome was “inactive”.
With `CC(C)c1nnc2ccc(-c3ocnc3-c3cc(F)ccc3F)cn12` the outcome was “inactive”.
For `CNC(C)=O`, the outcome was “inactive”.
For `OCCNCCO`, the outcome was “inactive”.
`C=CN1CCCC1=O` was tested, and the outcome was “inactive”.
`CCCCCCCCN(C)C` was tested, and the outcome was “inactive”.
`c1ccc2ncccc2c1` was tested, and the outcome was “inactive”.
With `CCCCCCOC(=O)CC(CC(=O)OCCCCCC)(OC(=O)CCC)C(=O)OCCCCCC` the outcome was “inactive”.
With `CCc1cccc(CC)c1N` the outcome was “inactive”.
In the case of `O=C1CN(N=Cc2ccc([N+](=O)[O-])o2)C(=O)N1`, the AC50 is reported as 72.5 µM (active).
In the case of `CCCC(CCC)C(=O)O`, the outcome is reported as “inactive”.
For `Cc1ncc([C@@H](CCCCCCc2ccc3c(n2)NCCC3)CC(=O)O)cn1`, the outcome was “inactive”.
For `CCCCCCCCCCCCCCCCOS(=O)(=O)O`, the outcome was “inactive”.
In the case of `CCN(CC)C(=S)SSC(=S)N(CC)CC`, the outcome is reported as “inactive”.
